Assay outcomes deposited in PubChem by National Center for Advancing Translational Sciences (NCATS).
Hits are enriched below; roughly 0.74% of the tested compounds scored in any of these assays.
APE1 inh – qHTS Assay for Inhibitors of the Human Apurinic/apyrimidinic Endonuclease 1 (APE1); DNA repair nuclease/redox regulator APEX1 (Homo sapiens), P27695; recombinant APE1, TAMRA/BHQ-2 abasic DNA cleavage fluorescence; Potency, µM (series often up to 65.8 µM), inactives show top-dose activity change, negative = inhibition, usual class: inhibitors; hit rate 0.35% among 350,000; AID 2517, 2012;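 also: plate controls were vehicle for no effect and reference inhibitor for full effect; nearly all actives have a fitted effect of over 55% in size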
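Activity was derived from the fluorescence gain between first and third kinetic reads (60 s intervals, ex 525/em 598 nm) after 50 nM THF-abasic TAMRA/BHQ-2 duplex was added to 0.75 nM APE1 preincubated 15 min with compound.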
RECQ1 helicase – qHTS Assay for Inhibitors of RecQ-Like Dna Helicase 1 (RECQ1) | RECQ1 DNA unwinding, red fluorescence kinetic read | AID 2549, 2010 | hit rate 0.54% among 240,000 | Potency, µM (highest dose often 57.3 µM), without a hit: top-dose activity, negative = inhibition, most hits filed as inhibitors;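 also: plate controls were vehicle for no effect and no enzyme for full effect; nearly all actives have a fitted effect of over 30% in size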
Target sequence (P46063 whole entry, looked up): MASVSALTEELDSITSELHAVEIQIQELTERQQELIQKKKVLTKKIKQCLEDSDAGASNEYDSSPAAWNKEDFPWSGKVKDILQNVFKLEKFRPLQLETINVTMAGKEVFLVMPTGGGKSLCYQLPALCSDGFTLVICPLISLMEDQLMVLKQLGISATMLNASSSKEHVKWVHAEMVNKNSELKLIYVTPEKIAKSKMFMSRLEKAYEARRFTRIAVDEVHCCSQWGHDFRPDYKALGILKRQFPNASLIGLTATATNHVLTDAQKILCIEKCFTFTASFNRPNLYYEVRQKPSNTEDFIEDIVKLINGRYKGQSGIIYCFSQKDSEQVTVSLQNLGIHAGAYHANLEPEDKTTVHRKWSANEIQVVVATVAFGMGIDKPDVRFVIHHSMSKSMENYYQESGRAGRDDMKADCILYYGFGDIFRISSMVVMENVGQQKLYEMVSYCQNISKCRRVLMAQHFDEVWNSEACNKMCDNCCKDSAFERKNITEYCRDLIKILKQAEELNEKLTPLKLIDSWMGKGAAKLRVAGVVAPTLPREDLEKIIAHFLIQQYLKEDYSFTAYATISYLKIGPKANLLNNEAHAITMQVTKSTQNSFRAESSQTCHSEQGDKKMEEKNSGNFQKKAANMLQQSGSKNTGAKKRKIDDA
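RECQ1T1 50 nM; forked duplex (20 bp + 30-nt ss tails) 200 nM, ATP 2 mM final; pH 8.0, 2 mM MgCl2, 2.5 ug/ml poly(dI-dC); 15 min compound preincubation; discontinuous kinetic read over 2 h at RT.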
PGK inhibitor – qHTS Assay to Find Inhibitors of Phosphoglycerate Kinase; Phosphoglycerate kinase, glycosomal (Trypanosoma brucei brucei), P07378; PGK/GAPDH coupled, Kinase-Glo luminescence, 60 min; Potency, µM (highest dose often 57.5 µM), for the others: top-dose activity change, negative = inhibition, most hits filed as inhibitors; hit rate 0.043% among 380,000; AID 602233, 2012; also: % is scaled to controls: 0 for no effect and ±100 for the full control effect; nearly all actives have a fitted effect of over 60% in size
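Luminescent ATP detection (Kinase-Glo Plus) follows a 60-minute room-temperature incubation, with wells lacking PGK as controls. Buffer: 100 mM TEA (pH 7.6), 5 mM MgCl2, 0.01% Tween-20. Coupling enzyme GAPDH (100 nM final) supplies unstable 1,3-BPG in-well.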
FEN1 inh-1 – qHTS Assay for the Inhibitors of Human Flap endonuclease 1 (FEN1); Recombinant FEN1 flap cleavage, fluorescence, 15 min; Potency, µM (series often up to 114 µM), for the others: top-dose activity change, negative = inhibition, most hits filed as inhibitors; hit rate 0.35% among 390,000; AID 588795, 2011; also: % is scaled to controls: 0 for no effect and ±100 for the full control effect; nearly all actives have a fitted effect of over 65% in size
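Quantitative HTS format: each compound was titrated, incubated with 10 nM nuclease for 15 min at room temperature, then challenged with flap substrate at 50 nM final. Signal change over 15 min gave concentration–effect curves.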
BLM inh – qHTS Assay for Inhibitors of Bloom's syndrome helicase (BLM) | RecQ-like DNA helicase BLM (Homo sapiens), P54132 | recombinant BLM DNA unwinding, fluorescence dequenching | Potency, µM (titrated, usually from 56.1 µM), for the others: top-dose activity change, negative = inhibition, usual class: inhibitors | hit rate 0.2% among 350,000 | AID 2528, 2010;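 also: plate controls were vehicle for no effect and no enzyme for full effect; nearly all actives have a fitted effect of over 35% in size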
FEN1 inh-2 – qHTS Assay for the Inhibitors of FEN1: Confirmatory Assay for Cherry-picked Compounds; shares compounds with FEN1 inh-1; FEN1 flap cleavage, TAMRA/BHQ2 fluorogenic DNA substrate; hit rate 79% among 880; Potency, µM, usual class: inhibitors; also: nearly all actives have a fitted effect of over 60% in size
Starred values were filed as active, the others as inactive; i = inactive; u = inconclusive; x = no result given. Calls follow the shape of the dose curve; as a rule, active = well fitted curve in the direction sought with a large enough effect; inconclusive = small, poorly fitted or top-dose-only effect, or another doubt; inactive = no such curve, though single readings can be large; an effect the other way counts as inactive or inconclusive. Potency is read from the fitted curve at half-maximal effect.

SMILES | APE1 inh | RECQ1 helicase | PGK inhibitor | FEN1 inh-1 | BLM inh | FEN1 inh-2
CCOc1ccc(-c2cc3cc(OC)c(OC)cc3c(C)n2)cc1 | 3.8% | -0.9% | 2.0% | 0.0% | -3.1% | x
O=C(N/C(=C\c1cn(-c2ccccc2)nc1-c1ccccc1)C(=O)N1CCOCC1)c1ccccc1 | 15.1% | 1.4% | x | x | 6.5% | x
CCOC(=O)C1=C(C)N=c2s/c(=C\c3ccc(OCC(=O)O)cc3)c(=O)n2C1c1ccc(Cl)cc1 (stereo not given) | 10.6µM* | x | u | u | u | 75.7*
CCN(CC)c1ccc2nc3ccc(N)cc3[n+](-c3ccccc3)c2c1 | 23.8µM* | x | u | 44.7µM* | x | 47.8*
O=C1Nc2ccccc2C1C(C[N+](=O)[O-])c1ccccn1 (stereo not given) | -7.7% | x | x | u | -10.2% | 9.53*
COc1ccc2nc(C)cc(N/N=C/c3cccc(OC)c3O)c2c1 | -23.7% | x | 0.4% | 14.1µM* | -26.4% | 9.53*
COc1ccc(-c2nnc(Nc3ccc(OC)c(C(N)=O)c3)c3ccccc23)cc1 | x | x | i | u | -16.3% | x
Cc1ccccc1/C=C1\Oc2ccccc2C1=O | -13.5% | x | -4.7% | -20.9% | x | x
COc1cccc(-c2coc3c(C)c4oc(=O)c(CC(=O)O)c(C)c4cc23)c1 | 75.4% | x | -3.6% | -33.8% | -4.7% | x
